In PubChem BioAssay AID1159580 (chemical genetic matrix, 2015):
“And” between values parts separate entries of the source, which are not always exact repeats. Equal values may be shown once. In all, about 5,500 compounds went through this assay and about 2,000 (36%) were called active. Another 18% or so got no clear call; they are omitted. Rule as the data show it: active = normalized growth mostly below about 0.91 (no sharp cut-off); inconclusive = no clear call, values can overlap the other calls; inactive = mostly above about 0.92. The list shows a part of the results.

Assay: chemical genetic growth profiling, strain panel (AID 1159580);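 also: tested at 20 µM; growth read once vehicle control cultures reached saturation at 30 °C; 1 = growth at the plate median or of vehicle wells; lower values mean less growth of the strain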
Conditions: S. cerevisiae deletion strains, growth OD
[1] = locus YMR307W, strain GAS1, stronger effect = lower value
[2] = locus YPL241C, strain CIN2, stronger effect = lower value

Measured: normalized growth

C=C(CC)C(=O)c1ccc(OCC(=O)O)c(Cl)c1Cl
1 (inactive) and 0.835 (active): locus YJL095W, strain BCK1, stronger effect = lower value
inactive: locus YAL013W, strain DEP1, stronger effect = lower value 0.984 | locus YAL021C, strain ccr4, stronger effect = lower value 1 | locus YAL026C, strain drs2, stronger effect = lower value 0.98 | locus YAL030W, strain snc1, stronger effect = lower value 1.01 | locus YBL061C, strain skt5, stronger effect = lower value 1 | locus YBR009C, strain hhf1, stronger effect = lower value 1.01 | locus YBR021W, strain FUR4, stronger effect = lower value 1.02 | locus YBR023C, strain chs3, stronger effect = lower value 1.03 | locus YBR171W, strain sec66, stronger effect = lower value 1.01 | locus YBR229C, strain ROT2, stronger effect = lower value 0.951 | locus YBR231C, strain swc5, stronger effect = lower value 0.972 | locus YBR279W, strain paf1, stronger effect = lower value 1.01 | locus YCL011C, strain gbp2, stronger effect = lower value 1.03 | locus YCL016C, strain dcc1, stronger effect = lower value 1.04 | locus YCL029C, strain bik1, stronger effect = lower value 0.973 | locus YCL061C, strain MRC1, stronger effect = lower value 1.03 | locus YCL069W, strain vba3, stronger effect = lower value 1 | locus YCR088W, strain abp1, stronger effect = lower value 1.01 | locus YDL005C, strain med2, stronger effect = lower value 0.999 | locus YDL035C, strain GPR1, stronger effect = lower value 0.988 | locus YDL040C, strain nat1, stronger effect = lower value 0.994 | locus YDL074C, strain BRE1, stronger effect = lower value 0.986 | locus YDL101C, strain DUN1, stronger effect = lower value 0.983 | locus YDL134C, strain PPH21, stronger effect = lower value 0.972 | locus YDL192W, strain arf1, stronger effect = lower value 0.972 | locus YDR001C, strain nth1, stronger effect = lower value 1 | locus YDR069C, strain doa4, stronger effect = lower value 0.99 | locus YDR101C, strain arx1, stronger effect = lower value 0.92 | locus YDR137W, strain rgp1, stronger effect = lower value 1.01 | locus YDR150W, strain NUM1, stronger effect = lower value 0.976 | locus YDR159W, strain sac3, stronger effect = lower value 0.955 | locus YDR162C, strain NBP2, stronger effect = lower value 0.966 | locus YDR195W, strain ref2 0.974 | locus YDR297W, strain sur2, stronger effect = lower value 1.02 | locus YDR318W, strain mcm21, stronger effect = lower value 0.992 | locus YDR334W, strain swr1, stronger effect = lower value 1 | locus YDR335W, strain msn5, stronger effect = lower value 1.01 | locus YDR388W, stronger effect = lower value 0.972 | locus YDR392W, strain spt3, stronger effect = lower value 0.948 | locus YDR502C, strain sam2, stronger effect = lower value 0.984 | locus YEL003W, strain gim4, stronger effect = lower value 0.985 | locus YEL037C, strain rad23, stronger effect = lower value 1 | locus YEL061C, strain CIN8 (second series), stronger effect = lower value 1 | locus YEL061C, strain CIN8, stronger effect = lower value 0.996 | locus YER015W, strain faa2, stronger effect = lower value 0.993 | locus YER016W, strain bim1, stronger effect = lower value 0.993 | locus YER110C, stronger effect = lower value 0.963 | locus YER111C, strain swi4, stronger effect = lower value 1 | locus YER155C, strain BEM2 (second series), stronger effect = lower value 0.997 | locus YER155C, strain BEM2, stronger effect = lower value 0.998 | locus YER167W, strain BCK2, stronger effect = lower value 1 | locus YFR010W, strain ubp6, stronger effect = lower value 1.01 | locus YGL078C, strain dbp3, stronger effect = lower value 0.954 | locus YGL086W, strain mad1, stronger effect = lower value 0.977 | locus YGL167C, strain pmr1, stronger effect = lower value 1.01 | locus YGL173C, strain kem1, stronger effect = lower value 1 | locus YGL227W, strain vid30, stronger effect = lower value 1.01 | locus YGL240W, strain doc1, stronger effect = lower value 1.02 | locus YGL248W, strain PDE1, stronger effect = lower value 0.985 | locus YGL253W, strain hxk2, stronger effect = lower value 0.988 | locus YGR078C, strain PAC10, stronger effect = lower value 0.964 | locus YGR135W, strain pre9, stronger effect = lower value 1.05 | locus YGR229C, strain SMI1, stronger effect = lower value 1 | locus YGR252W, strain gcn5, stronger effect = lower value 1.2 | locus YHR013C, strain ard1, stronger effect = lower value 1.04 | locus YHR027C, strain rpn1, stronger effect = lower value 1.02 | locus YHR030C, strain SLT2, stronger effect = lower value 0.985 and 0.868 | locus YHR079C, strain IRE1 (second series), stronger effect = lower value 0.982 | locus YHR079C, strain IRE1, stronger effect = lower value 0.869 | locus YHR094C, strain hxt1, stronger effect = lower value 0.955 | locus YHR129C, strain ARP1, stronger effect = lower value 0.977 | locus YHR142W, strain chs7, stronger effect = lower value 1.04 | locus YHR200W, strain rpn10, stronger effect = lower value 0.984 | locus YIL066C, strain RNR3, stronger effect = lower value 0.968 | locus YIL073C, strain SPO22, stronger effect = lower value 0.995 | locus YIR030C, strain dcg1, stronger effect = lower value 0.993 | locus YJL092W, strain hpr5, stronger effect = lower value 1.01 | locus YJL095W, strain BCK1 (second series), stronger effect = lower value 1.03 | locus YJL115W, strain asf1, stronger effect = lower value 1 | locus YJL129C, strain trk1, stronger effect = lower value 1.02 | locus YJL134W, strain LCB3, stronger effect = lower value 0.983 | locus YJL154C, strain vps35, stronger effect = lower value 0.997 | locus YJL164C, strain tpk1, stronger effect = lower value 1.03 | locus YJL166W, strain qcr8, stronger effect = lower value 1.05 | locus YJL168C, strain set2, stronger effect = lower value 0.971 | locus YJL187C, strain SWE1 (second series), stronger effect = lower value 0.968 | locus YJL187C, strain SWE1, stronger effect = lower value 1 | locus YJR043C, strain POL32, stronger effect = lower value 0.981 | locus YJR075W, strain HOC1, stronger effect = lower value 0.982 | locus YKL009W, strain mrt4, stronger effect = lower value 0.923 | locus YKL085W, strain MDH1 (second series), stronger effect = lower value 0.938 | locus YKL085W, strain MDH1, stronger effect = lower value 0.938 | locus YKL160W, strain elf1, stronger effect = lower value 1.06 | locus YKR001C, strain vps1, stronger effect = lower value 0.906 | locus YKR026C, strain gcn3, stronger effect = lower value 1 | locus YKR091W, strain srl3, stronger effect = lower value 1.01 | locus YLL001W, strain dnm1, stronger effect = lower value 1.05 | locus YLL026W, stronger effect = lower value 1.01 | locus YLL041C, strain sdh2, stronger effect = lower value 1 | locus YLR027C, strain aat2, stronger effect = lower value 0.995 | locus YLR039C, strain RIC1, stronger effect = lower value 0.91 | locus YLR058C, strain SHM2, stronger effect = lower value 0.972 | locus YLR102C, strain apc9, stronger effect = lower value 0.972 | locus YLR221C, strain rsa3, stronger effect = lower value 1.04 | locus YLR258W, strain gsy2, stronger effect = lower value 1.02 | locus YLR262C, strain YPT6 (second series), stronger effect = lower value 1.01 | locus YLR262C, strain YPT6, stronger effect = lower value 0.873 | locus YLR268W, strain sec22, stronger effect = lower value 0.99 | locus YLR320W, strain mms22, stronger effect = lower value 1.08 | locus YLR330W, strain CHS5, stronger effect = lower value 0.978 | locus YLR342W, strain FKS1 (second series), stronger effect = lower value 0.983 | locus YLR342W, strain FKS1, stronger effect = lower value 1.01 | locus YLR357W, strain rsc2, stronger effect = lower value 0.995 | locus YLR370C, strain arc18, stronger effect = lower value 1.02 | locus YLR371W, strain rom2, stronger effect = lower value 0.953 | locus YLR384C, strain iki3, stronger effect = lower value 1.01 | locus YLR418C, strain cdc73, stronger effect = lower value 1 | locus YML016C, strain PPZ1, stronger effect = lower value 0.982 | locus YML032C, strain rad52, stronger effect = lower value 0.962 | locus YML120C, strain ndi1, stronger effect = lower value 1.05 | locus YML124C, strain tub3, stronger effect = lower value 0.98 | locus YMR058W, strain fet3, stronger effect = lower value 1 | locus YMR078C, strain ctf18, stronger effect = lower value 0.962 | locus YMR125W, strain sto1, stronger effect = lower value 1.02 | locus YMR129W, stronger effect = lower value 1.01 | locus YMR205C, strain PFK2, stronger effect = lower value 1.06 | locus YMR223W, strain ubp8, stronger effect = lower value 1.02 | locus YMR231W, strain pep5, stronger effect = lower value 0.978 | [1] 1 | locus YNL067W, strain RPL9B, stronger effect = lower value 0.986 | locus YNL071W, strain lat1, stronger effect = lower value 1.01 | locus YNL209W, strain ssb2, stronger effect = lower value 1.02 | locus YNL233W, strain BNI4, stronger effect = lower value 0.988 | locus YNL248C, strain rpa49, stronger effect = lower value 1.01 | locus YNL250W, strain rad50, stronger effect = lower value 0.913 | locus YNL298W, strain CLA4, stronger effect = lower value 0.912 | locus YNL307C, strain MCK1, stronger effect = lower value 0.98 | locus YNL322C, strain KRE1 (second series), stronger effect = lower value 1.02 | locus YNR049C, strain mso1, stronger effect = lower value 1.01 | locus YNR052C, strain pop2, stronger effect = lower value 0.981 | locus YOL006C, strain TOP1, stronger effect = lower value 1 | locus YOL012C, strain htz1 1.29 | locus YOL147C, strain pex11, stronger effect = lower value 0.99 | locus YOR001W, strain rrp6, stronger effect = lower value 0.948 | locus YOR061W, strain CKA2, stronger effect = lower value 0.964 | locus YOR069W, strain VPS5, stronger effect = lower value 0.988 | locus YOR070C, strain gyp1, stronger effect = lower value 1.04 | locus YOR080W, strain dia2, stronger effect = lower value 1.01 | locus YOR083W, strain WHI5, stronger effect = lower value 1.05 | locus YOR106W, strain vam3, stronger effect = lower value 1.04 | locus YOR136W, strain idh2, stronger effect = lower value 0.979 | locus YOR144C, strain elg1, stronger effect = lower value 0.989 | locus YOR184W, strain ser1, stronger effect = lower value 0.991 | locus YOR231W, strain MKK1, stronger effect = lower value 0.909 | locus YOR265W, strain rbl2, stronger effect = lower value 1.01 | locus YOR270C, strain vph1, stronger effect = lower value 1.08 | locus YOR290C, strain snf2, stronger effect = lower value 1.01 | locus YOR316C, strain cot1, stronger effect = lower value 0.96 | locus YPL051W, strain arl3, stronger effect = lower value 0.992 | locus YPL078C, strain atp4, stronger effect = lower value 1.04 | locus YPL106C, strain sse1, stronger effect = lower value 1.01 | locus YPL240C, strain hsp82, stronger effect = lower value 1.02 | [2] 0.983 | locus YPL256C, strain CLN2, stronger effect = lower value 0.899 | locus YPR119W, strain clb2, stronger effect = lower value 0.973 | locus YPR163C, strain tif3, stronger effect = lower value 0.981 | locus YPR167C, strain met16, stronger effect = lower value 0.989 | strain wtn01, stronger effect = lower value 0.997
active: locus YDL185W, strain tfp1, stronger effect = lower value 0.882 | locus YIL125W, strain kgd1, stronger effect = lower value 0.927 | locus YJR066W, strain TOR1, stronger effect = lower value 0.708 | locus YKL068W, stronger effect = lower value 0.91 | locus YLR113W, strain HOG1, stronger effect = lower value 0.551 | locus YNL183C, strain NPR1, stronger effect = lower value 0.828 | locus YNL271C, strain bni1, stronger effect = lower value 0.917 | locus YPR141C, strain kar3, stronger effect = lower value 0.902

C[C@@]1(C2CCCC2)Cc2cc(OCC(=O)O)c(Cl)c(Cl)c2C1=O
inactive: locus YAL040C, strain CLN3, stronger effect = lower value 1 | locus YCL061C, strain MRC1 (second series), stronger effect = lower value 1.01 | locus YDR363W, strain ESC2, stronger effect = lower value 1.01 | locus YER002W, strain NOP16, stronger effect = lower value 1 | [1] 1.01 | locus YNL128W, strain TEP1, stronger effect = lower value 1 | locus YNL175C, strain NOP13, stronger effect = lower value 1 | locus YNL197C, strain WHI3, stronger effect = lower value 1 | locus YNL224C, strain SQS1, stronger effect = lower value 1 | locus YNL322C, strain KRE1, stronger effect = lower value 1 | locus YOR083W, strain WHI5 (second series), stronger effect = lower value 1.01 | locus YPL055C, strain LGE1, stronger effect = lower value 1.01 | [2] 1.01
